# Data published in the supplement of paper PMC8728848.
# About 410 targets per protein were measured; listed, in parts, are those with the strongest signals and a random draw of the rest.
# B1: OGAA (protein)
# chain: MVQKESQATLEERESELSSNPAASAGASLEPPAAPAPGEDNPAGAGGAAVAGAAGGARRFLCGVVEGFYGRPWVMEQRKELFRRLQKWELNTYLYAPKDDYKHRMFWREMYSVEEAEQLMTLISAAREYEIEFIYAISPGLDITFSNPKEVSTLKRKLDQVSQFGCRSFALLFADIDHNMCAADKEVFSSFAHAQVSITNEIYQYLGEPETFLFCPTEYCGTFCYPNVSQSPYLRTVGEKLLPGIEVLWTGPKVVSKEIPVESIEEVSKIIKRAPVIWDNIHANDYDQKRLFLGPYKGRSTELIPRLKGVLTNPNCEFEANYVAIHTLATWYKSNMNGVRKDVVMTDSEDSTVSIQIKLENEGSDEDIETDVLYSPQMALKLALTEWLQEFGVPHQY
# Assays:
# Experiment in all cases: glycan array binding signal (z-score within array); higher = stronger binding
# Settings in all cases: glycan notation: IUPAC condensed, linker removed
# [1] = target: Fuc(a1-2)Gal(b1-3)GlcNAc(b1-2)Man(a1-3)[Fuc(a1-2)Gal(b1-3)GlcNAc(b1-2)Man(a1-6)]Man(b1-4)GlcNAc(b1-4)[Fuc(a1-6)]GlcNAc
# How it was run: (§1)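 Arrays were curated from the Consortium for Functional Glycomics database, 3228 in total, and kept only where the protein sequence was available. Binding is expressed as a within-array Z-score. This score was averaged across arrays of the same protein sequence at different concentrations or buffers and across linkers, and negative values can be read as non-binding.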
# [2] = target: Fuc(a1-2)Gal(b1-3)[Fuc(a1-4)]GlcNAc
# How it was run: as §1
# [3] = target: Fuc(a1-2)Gal(b1-3)[Fuc(a1-4)]GlcNAc(b1-2)Man(a1-3)[Fuc(a1-2)Gal(b1-3)[Fuc(a1-4)]GlcNAc(b1-2)Man(a1-3)]Man(b1-4)GlcNAc(b1-4)GlcNAc
# How it was run: as §1
# [4] = target: Fuc(a1-2)Gal(b1-3)[Fuc(a1-4)]GlcNAc(b1-2)Man(a1-3)[Fuc(a1-2)Gal(b1-3)[Fuc(a1-4)]GlcNAc(b1-2)Man(a1-6)]Man(b1-4)GlcNAc(b1-4)[Fuc(a1-6)]GlcNAc(b1-4)[Fuc(a1-6)]GlcNAc
# How it was run: as §1
# [5] = target: Fuc(a1-2)Gal(b1-4)GlcNAc(b1-2)Man(a1-3)[Fuc(a1-2)Gal(b1-4)GlcNAc(b1-2)Man(a1-6)]Man(b1-4)GlcNAc(b1-4)[Fuc(a1-6)]GlcNAc
# How it was run: as §1
# [6] = target: Fuc(a1-2)Gal(b1-4)GlcNAc(b1-3)Gal(b1-4)GlcNAc(b1-2)Man(a1-3)[Fuc(a1-2)Gal(b1-4)GlcNAc(b1-3)Gal(b1-4)GlcNAc(b1-2)Man(a1-6)]Man(b1-4)GlcNAc(b1-4)GlcNAc
# How it was run: as §1
# [7] = target: Fuc(a1-2)Gal(b1-4)[Fuc(a1-3)]GlcNAc
# How it was run: as §1
# [8] = target: Fuc(a1-2)Gal3S(b1-4)GlcNAc
# How it was run: as §1
# [9] = target: Fuc(a1-2)Gal6S(b1-3)GlcNAc6S
# How it was run: as §1
# [10] = target: Fuc(a1-2)Gal6S(b1-4)Glc6S
# How it was run: as §1
# [11] = target: Fuc(a1-2)[GalNAc(a1-3)]Gal(b1-3)GalNAc(a1-3)[Fuc(a1-2)]Gal(b1-4)GlcNAc
# How it was run: as §1
# [12] = target: Fuc(a1-2)[GalNAc(a1-3)]Gal(b1-3)GalNAc(b1-3)Gal(a1-4)Gal(b1-4)Glc
# How it was run: as §1
# [13] = target: Fuc(a1-3)[Gal(b1-4)]GlcNAc(b1-6)GalNAc
# How it was run: as §1
# [14] = target: Fuc(a1-3)[Gal(b1-4)]GlcNAc6S
# How it was run: as §1
# Gal(a1-2)Gal = target: Gal(a1-2)Gal
# How it was run: as §1
# [15] = target: Gal(a1-3)Gal(b1-3)GlcNAc(b1-2)Man(a1-3)[Gal(a1-3)Gal(b1-3)GlcNAc(b1-2)Man(a1-6)]Man(b1-4)GlcNAc(b1-4)GlcNAc
# How it was run: as §1
# [16] = target: Gal(a1-3)Gal(b1-3)GlcNAc(b1-6)GalNAc
# How it was run: as §1
# [17] = target: Gal(a1-3)Gal(b1-4)[Fuc(a1-3)]GlcNAc(b1-2)Man(a1-3)[Gal(a1-3)Gal(b1-4)[Fuc(a1-3)]GlcNAc(b1-2)Man(a1-6)]Man(b1-4)GlcNAc(b1-4)GlcNAc
# How it was run: as §1
# [18] = target: Gal(a1-4)Gal(b1-3)GlcNAc(b1-2)Man(a1-3)[Gal(a1-4)Gal(b1-3)GlcNAc(b1-2)Man(a1-6)]Man(b1-4)GlcNAc(b1-4)GlcNAc
# How it was run: as §1
# [19] = target: Gal(a1-4)Gal(b1-4)GlcNAc(b1-3)Gal(b1-4)Glc
# How it was run: as §1
# [20] = target: Gal(b1-3)[Fuc(a1-4)]GlcNAc(b1-2)Man(a1-3)[Gal(b1-3)[Fuc(a1-4)]GlcNAc(b1-2)Man(a1-6)]Man(b1-4)GlcNAc(b1-4)[Fuc(a1-6)]GlcNAc
# How it was run: as §1
# [21] = target: Gal(b1-3)[Neu5Ac(b2-6)]GalNAc
# How it was run: as §1
# [22] = target: Gal(b1-4)GlcNAc(b1-2)Man(a1-3)[Gal(b1-4)GlcNAc(b1-2)Man(a1-6)][GlcNAc(b1-4)]Man(b1-4)GlcNAc(b1-4)[Fuc(a1-6)]GlcNAc
# How it was run: as §1
# [23] = target: Gal(b1-4)GlcNAc(b1-2)[Gal(b1-4)GlcNAc(b1-6)]Man(a1-6)[Gal(b1-4)GlcNAc(b1-2)Man(a1-3)]Man(b1-4)GlcNAc(b1-4)GlcNAc
# How it was run: as §1
# [24] = target: Gal(b1-4)GlcNAc(b1-3)Gal(b1-3)GalNAc
# How it was run: as §1
binder,measurement,setting,value
B1,glycan array binding signal (z-score),[1],0.026
same,glycan array binding signal (z-score),[2],-0.076
same,glycan array binding signal (z-score),[3],0.285
same,glycan array binding signal (z-score),[4],0.251
same,glycan array binding signal (z-score),[5],0.206
same,glycan array binding signal (z-score),[6],0.006
same,glycan array binding signal (z-score),[7],-0.07
same,glycan array binding signal (z-score),[8],-0.06
same,glycan array binding signal (z-score),[9],1.74
same,glycan array binding signal (z-score),[10],0.205
same,glycan array binding signal (z-score),[11],22.9
same,glycan array binding signal (z-score),[12],8.04
same,glycan array binding signal (z-score),[13],0.242
same,glycan array binding signal (z-score),[14],-0.107
same,glycan array binding signal (z-score),Gal(a1-2)Gal,0.002
same,glycan array binding signal (z-score),[15],0.031
same,glycan array binding signal (z-score),[16],-0.107
same,glycan array binding signal (z-score),[17],0.644
same,glycan array binding signal (z-score),[18],-0.007
same,glycan array binding signal (z-score),[19],-0.098
same,glycan array binding signal (z-score),[20],0.357
same,glycan array binding signal (z-score),[21],-0.096
same,glycan array binding signal (z-score),[22],-0.009
same,glycan array binding signal (z-score),[23],-0.08
same,glycan array binding signal (z-score),[24],-0.11
